Compound activity: PubChem BioAssay, National Center for Advancing Translational Sciences (NCATS)
The sample as a whole holds a higher share of hits than the screen did.
CHX counter: affects cycloheximide protein synthesis inhibition readout, counter-screen; max response, %; cell reporter, cycloheximide protein synthesis inhibition counterscreen; 300,000 tested, 12% active; in the data active = max response mostly above about 13%, no sharp cut-off; inactive = mostly below about 14%; also: read at 38.3 µM for the half of the compounds with a filed dose; 0% is about no effect
LmPK inh: inhibitors of Leishmania mexicana pyruvate kinase | 290,000 tested, 0.37% active | Potency, µM (doses to about 57.5 µM), for the others: at the highest dose activity change, negative = inhibition, usual class: inhibitors | Q27686 | AID 1721 | purified LmPK, Kinase-Glo ATP luminescence, 1 h; also: potency is read from the fitted curve at half-maximal effect; % is scaled to controls: 0 for no effect and ±100 for the full control effect
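0.1 nM LmPK, 0.5 mM PEP, 0.1 mM ADP; 50 mM imidazole pH 7.2, 7 mM MgCl2, 50 mM KCl; 1 h RT. Kinase-Glo luminescence readout, normalized to no-enzyme (full inhibition) and uninhibited wells.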
Sm TGR block: blocks Schistosoma mansoni thioredoxin glutathione reductase; Q962Y6; Potency, µM (series often up to 114 µM), inactives show at the top dose activity change, negative = inhibition, usual class: inhibitors; purified TGR, DTNB reduction, TNB absorbance 405 nm; 360,000 tested, 3% active; also: potency is read from the fitted curve at half-maximal effect; % is scaled to controls: 0 for no effect and ±100 for the full control effect; nearly all actives have a fitted effect of over 60% in size
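Kinetic colorimetric format: TGR-catalysed, NADPH-driven DTNB reduction monitored via TNB absorbance. Enzyme dispensed at 20 nM; compound exposure 15 min at room temperature before reaction start.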
Shiga inhibitor: inhibitors of Shiga toxin in Vero cells; Vero cells, Shiga toxin protein synthesis inhibition reporter; AID 2315; 290,000 tested, 9.2% active; inhibition, % at 38.7 µM; in the data active = inhibition mostly above about 28%, no sharp cut-off; inactive = mostly below about 43%; also: 0% is about no effect
Tb PYK inh: blocks Trypanosoma brucei pyruvate kinase | AID 624173 | TbPYK enzyme, Kinase-Glo Plus ATP luminescence, 45 min | Q57TT1 | Potency, µM (series often up to 76.8 µM), for inactives: at the top dose activity, negative = inhibition, hits mostly inhibitors | 410,000 tested, 0.12% active; also: potency is read from the fitted curve at half-maximal effect; % is scaled to controls: 0 for no effect and ±100 for the full control effect; nearly all actives have a fitted effect of over 50% in size
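Activity of T. brucei pyruvate kinase was followed by Kinase-Glo Plus luminescence after the enzyme reacted 45 min at room temperature with 130 uM ADP (final) and substrate. Test compounds were added before ADP at multiple concentrations.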
FBPA Giardia inh: inhibitors of Giardia lamblia fructose-1,6-bisphosphate aldolase | Potency, µM (highest dose often 59.6 µM), for the others: at the highest dose activity, negative = inhibition, hits mostly inhibitors | A8B2U2 | 290,000 tested, 0.71% active | purified Giardia FBPA; also: potency is read from the fitted curve at half-maximal effect; % is scaled to controls: 0 for no effect and ±100 for the full control effect; nearly all actives have a fitted effect of over 55% in size
Target sequence (A8B2U2 whole entry, looked up): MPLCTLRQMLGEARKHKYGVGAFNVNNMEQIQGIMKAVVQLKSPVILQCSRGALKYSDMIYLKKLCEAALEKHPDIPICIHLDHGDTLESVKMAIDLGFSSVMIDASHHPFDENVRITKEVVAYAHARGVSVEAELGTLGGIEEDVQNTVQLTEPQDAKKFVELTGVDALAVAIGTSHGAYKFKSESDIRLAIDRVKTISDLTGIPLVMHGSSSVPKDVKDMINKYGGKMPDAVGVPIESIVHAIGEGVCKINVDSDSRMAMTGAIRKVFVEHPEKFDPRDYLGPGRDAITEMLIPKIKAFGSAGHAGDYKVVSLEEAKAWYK
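40 nM FBPA preincubated 10 min at RT with compound (up to 57.5 uM final), then substrate plus GAPDH/TPI/NAD/arsenate coupling and diaphorase/resazurin added. Fluorescence read after 20 min at RT, 525/598 nm.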
Active calls of the source: *; [ ] = remark or other dose. Unless noted, calls follow the shape of the dose curve; as a rule, active = well fitted curve in the direction sought with a large enough effect; inconclusive = small, poorly fitted or top-dose-only effect, or another doubt; inactive = no such curve, though single readings can be large; an effect the other way counts as inactive or inconclusive.

For CCOc1cccc2sc(=NC(=O)c3ccco3)n(CC(=O)OC)c12 the results were CHX counter 37*, LmPK inh -4%, Sm TGR block -17%, Shiga inhibitor 68*, Tb PYK inh 1% and FBPA Giardia inh -9%.
Screening Cc1ccc(NC(=O)C2CCCN(S(=O)(=O)c3c(C)noc3C)C2)c(Br)c1 (stereo not drawn) returned CHX counter -9, LmPK inh -14%, Sm TGR block -2%, Shiga inhibitor -6 and Tb PYK inh -10%.
NC(N)=NS(=O)(=O)c1ccc(NC(=S)NC(=O)/C=C/c2ccccc2)cc1 was read as CHX counter -1, LmPK inh 5%, Sm TGR block 89µM*, Tb PYK inh -12% and FBPA Giardia inh -4%.
Screening O=C(O)c1ccc(SCc2ccccc2)nc1 returned Tb PYK inh -11%.
Cc1nc(N2CCOCC2)c2nc(-c3ccccc3)n(CCCN3CCCCC3C)c2n1 (stereo not drawn) was read as FBPA Giardia inh 6%.
For CCc1nnc(NC(=O)[C@@H](NC(=O)c2cc(OC)cc(OC)c2)C(C)C)s1 the results were CHX counter 5, LmPK inh 2%, Sm TGR block -3%, Shiga inhibitor -13, Tb PYK inh 0% and FBPA Giardia inh 3%.
`C(=N\N(c1ccccc1)c1ccccc1)/c1ccc2c(c1)OCO2` gave CHX counter -2, LmPK inh 5%, Sm TGR block -19%, Shiga inhibitor -13, Tb PYK inh -2% and FBPA Giardia inh 0%.
For O=S(=O)(Cc1cnc(Cl)s1)c1ccccc1 the results were CHX counter -2, LmPK inh -5%, Sm TGR block 0%, Shiga inhibitor -1, Tb PYK inh 1% and FBPA Giardia inh 8%.
For Cc1ccnc(NC(=O)CCNC(=O)c2ccccc2Cl)c1 the results were CHX counter 35*, LmPK inh 0%, Sm TGR block -14%, Shiga inhibitor 124* and Tb PYK inh 5%.
`Cc1ccc(CCC(=O)Nc2ccccc2C(=O)O)o1` gave CHX counter 26*, LmPK inh -16%, Sm TGR block -1%, Shiga inhibitor 59* and Tb PYK inh -1%.
For O=C(O)c1cc(NC(=O)c2ccc(Br)cc2)cc(NC(=O)c2ccc(Br)cc2)c1 the results were CHX counter -3, LmPK inh -9%, Sm TGR block -26%, Shiga inhibitor -6, Tb PYK inh -1% and FBPA Giardia inh 14%.
Cc1cn2c(=O)c(S(=O)(=O)NCCc3ccccc3)c(C)nc2s1 was read as Sm TGR block 2% and Tb PYK inh -6%.
Screening COc1ccc(NC(=O)CCc2c(C)nc3c(-c4ccccc4)c(C)nn3c2C)cc1Cl returned Sm TGR block 0% and Tb PYK inh 1%.
Screening O=C1CCCCC1Nc1ccc2ccccc2c1 (stereo not drawn) returned Tb PYK inh -7%.
`Cc1cc(C)nc(Nc2n[nH]c(-c3ccccc3C)n2)n1` gave CHX counter 42*, LmPK inh -2%, Shiga inhibitor 100*, Tb PYK inh 4% and FBPA Giardia inh -7%.
Screening COc1ccc(NC(=S)N/C(=N/S(=O)(=O)c2ccc(C)cc2)c2ccccc2)cc1 returned CHX counter 34*, LmPK inh -6%, Sm TGR block inconclusive, Shiga inhibitor 61*, Tb PYK inh 0% and FBPA Giardia inh -22%.
For Nc1ccc2nc(NC(=O)C3CCCCC3)sc2c1 the results were CHX counter 57*, LmPK inh -12%, Sm TGR block 5%[57.1 µM], Shiga inhibitor 104*, Tb PYK inh 1% and FBPA Giardia inh -1%.
Screening O=C1C(=Cc2cccc(F)c2)Cc2ccccc21 returned Tb PYK inh 1%.
`Cc1cc(C(=O)Nc2nc3c(s2)CCCC3)cs1` gave CHX counter 40*, LmPK inh -26%, Sm TGR block -5%, Shiga inhibitor 107*, Tb PYK inh -3% and FBPA Giardia inh -6%.
`Fc1ccc(NC(=S)N2CCc3ccccc32)cc1` gave CHX counter 15*, LmPK inh 2%, Sm TGR block -2%, Shiga inhibitor 41*, Tb PYK inh -3% and FBPA Giardia inh -27%.
`COc1ccc2nc3sc(C(=O)N4CCN(c5ccc(F)cc5)CC4)cc3cc2c1` gave Sm TGR block 6% and Tb PYK inh 0%.
`Cc1nc(S(=O)(=O)c2ccc(Cl)cc2)c(NCc2ccccc2)o1` gave CHX counter -1, LmPK inh 9%, Sm TGR block 40µM*, Shiga inhibitor -7, Tb PYK inh 10% and FBPA Giardia inh -6%.
For O=C(O)/C=C/C(=O)NNc1ncnc2ccccc12 the results were CHX counter 31*, LmPK inh -4%, Sm TGR block -22%, Shiga inhibitor 81*, Tb PYK inh 1% and FBPA Giardia inh -15%.
For Cc1cc(C)c(C(=O)O)c(Cl)n1 the results were CHX counter 10, LmPK inh 4%, Sm TGR block 40µM*, Shiga inhibitor 11, Tb PYK inh 1% and FBPA Giardia inh inconclusive.
Screening CCc1nc(SCc2ccc(OC)c(Br)c2)n[nH]1 returned CHX counter 10, LmPK inh -2%, Sm TGR block 0%, Shiga inhibitor 69, Tb PYK inh -1% and FBPA Giardia inh 1%.
Screening O=C(Nc1nnc(C2CC2)s1)C1Cc2ccccc2CN1S(=O)(=O)c1cccs1 (stereo not drawn) returned CHX counter 17*, LmPK inh 0%, Sm TGR block -32%, Shiga inhibitor 75*, Tb PYK inh -1% and FBPA Giardia inh -1%.
For COc1ccc2c(Cl)c(C(=O)NN3CCN(C)CC3)sc2c1 the results were CHX counter 23*, LmPK inh 1%, Sm TGR block -1%, Shiga inhibitor 26, Tb PYK inh -4% and FBPA Giardia inh -10%.
For c1ccc(Nc2ccnc(Nc3ccccc3)n2)cc1 the results were CHX counter 53*, LmPK inh -2%, Sm TGR block 11%, Shiga inhibitor 100*, Tb PYK inh -8% and FBPA Giardia inh -16%.
For COc1ccccc1N1CCN(C(=O)c2cc(-c3ccc(C)c(F)c3)on2)CC1 the results were Sm TGR block 1% and Tb PYK inh 1%.
Cc1ccc(S(=O)(=O)N(CC(=O)NCCSc2ccccn2)c2ccccc2F)cc1 was read as CHX counter -6, LmPK inh 0%, Sm TGR block -9%, Shiga inhibitor -4, Tb PYK inh 0% and FBPA Giardia inh 6%.
